# Experimental data reported in ChEMBL document CHEMBL1201862, “PubChem BioAssay data set” (2004).
# Out of some 310,000 compounds screened, about 11,000 (3.5%) were called active. Another 4% or so got no clear call; they are omitted. The calls are words filed in the database; no cut-off is given here. This excerpt belongs to a sample that is enriched for actives.
# Molecular target: T1, 4'-phosphopantetheinyl transferase ffp (Bacillus subtilis) (UniProt Q9F4F7)
# T1 sequence (whole entry): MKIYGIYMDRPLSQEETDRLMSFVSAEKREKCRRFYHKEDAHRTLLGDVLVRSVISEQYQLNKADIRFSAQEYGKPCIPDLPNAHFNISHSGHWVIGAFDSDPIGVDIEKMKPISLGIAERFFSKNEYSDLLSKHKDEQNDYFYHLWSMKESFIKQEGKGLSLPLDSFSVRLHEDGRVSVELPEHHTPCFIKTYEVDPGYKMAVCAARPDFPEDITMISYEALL
# Test: qHTS Assay for Inhibitors of Bacillus subtilis Sfp phosphopantetheinyl transferase (PPTase).
# Assay type: functional
row,SMILES,Potency
1,Cl[Te]1(Cl)OCCO1,158 nM (active)
